# Unmarked numbers belong to inactive results. Results filed as inconclusive are left out. Entries that show only a call come without a potency. Calls of active or inactive are those of the source. Unless noted, calls follow the shape of the full dose curve.
# What was measured:
# [1] = Nuclear factor erythroid 2-related factor 2/antioxidant responsive element (Nrf2/ARE) small molecule agonists: qHTS cell viability counter screen in human keratinocytes (AID 1919968; active = well fitted curve in the direction sought with a large enough effect in the repeat runs; an effect the other way counts as inactive or inconclusive; also: nearly all actives have a fitted effect of over 55% in size; also: potency is read from the fitted curve at half-maximal effect)
# In short: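 Cytotoxicity was multiplexed with the Nrf2/ARE luciferase assay in the same wells. Stably transfected HaCaT keratinocytes were treated with test compounds for 23 h at 37 C. Cell viability was then measured by CellTiter-Fluor fluorescence.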
# [2] = Nuclear factor erythroid 2-related factor 2/antioxidant responsive element (Nrf2/ARE) small molecule agonists: luciferase reporter gene qHTS assay in human keratinocytes (AID 1919969); also: nearly all actives have a fitted effect of over 35% in size
# [3] = target: Gonadotropin-releasing hormone receptor (Homo sapiens) (UniProt P30968); assay: Human gonadotropin-releasing hormone receptor (GnRHR) small molecule agonists, calcium flux assay in GnRHR-HEK293 cells (AID 1920063); also: nearly all actives have a fitted effect of over 35% in size
# Sequence of Gonadotropin-releasing hormone receptor (Homo sapiens) (P30968 whole entry, looked up): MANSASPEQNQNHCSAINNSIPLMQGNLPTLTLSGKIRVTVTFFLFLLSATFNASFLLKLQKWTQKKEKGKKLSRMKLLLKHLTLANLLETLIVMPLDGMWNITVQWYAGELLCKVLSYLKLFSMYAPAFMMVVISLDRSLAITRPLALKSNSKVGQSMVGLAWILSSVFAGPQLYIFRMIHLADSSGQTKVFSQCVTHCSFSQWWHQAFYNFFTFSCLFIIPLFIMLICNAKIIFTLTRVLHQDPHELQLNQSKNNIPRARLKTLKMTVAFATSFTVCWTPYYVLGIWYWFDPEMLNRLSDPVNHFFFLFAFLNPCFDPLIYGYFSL
# In short: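 Agonist activity was measured as intracellular calcium flux in HEK293 cells engineered to stably express human GnRHR. After dye loading for 1 hour at 37 C, compounds in DMSO were added and fluorescence was followed for 3 minutes.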
# [4] = target: KiSS-1 receptor (Homo sapiens) (UniProt Q969F8); assay: Human kisspeptin (KISS1R) small molecule agonists, calcium flux assay in KISS1R-HEK293 cells (AID 1920064; active = well fitted curve in the direction sought with a large enough effect in the repeat runs; an effect the other way counts as inactive or inconclusive)
# Sequence of KiSS-1 receptor (Homo sapiens) (Q969F8 whole entry, looked up): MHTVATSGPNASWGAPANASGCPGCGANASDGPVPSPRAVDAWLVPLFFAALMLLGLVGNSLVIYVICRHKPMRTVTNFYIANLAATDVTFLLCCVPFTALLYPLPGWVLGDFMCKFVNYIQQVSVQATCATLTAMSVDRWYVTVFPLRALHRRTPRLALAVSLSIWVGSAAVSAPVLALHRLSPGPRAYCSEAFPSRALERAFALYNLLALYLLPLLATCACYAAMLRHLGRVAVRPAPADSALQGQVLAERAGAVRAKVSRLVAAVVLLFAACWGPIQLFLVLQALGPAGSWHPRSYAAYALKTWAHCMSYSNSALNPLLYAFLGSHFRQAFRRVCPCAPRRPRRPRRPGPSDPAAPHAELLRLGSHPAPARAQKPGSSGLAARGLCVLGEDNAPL
# In short: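 Agonist activity is monitored as intracellular calcium rise in engineered HEK293 cells carrying human KISS1R. Cells are dye-loaded for 1 h at 37 C before compound addition, and fluorescence is recorded for 3 min.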
# [5] = G protein-coupled receptor (GPCR) small molecule agonists, calcium flux assay: HEK293 wild type cell line counter screen (AID 1920065)
# In short: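 Seed cells, incubate 18 h (37 C, 5% CO2); add calcium dye, 1 h at 37 C; pin-transfer compounds, ATP control or DMSO; read fluorescence 480/540 nm each second for 3 min.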
# [6] = p53 small molecule agonists, cell-based qHTS assay with rat liver microsomes (AID 1963578)
# In short: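 Cells carrying a p53 response element–beta-lactamase reporter were plated and rested 5 h, then dosed with compound in DMSO plus rat liver microsomes and NADPH, each at 0.5 mg/mL final. After 16 h at 37 C, LiveBLAzer substrate was added for 2 h.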
# [7] = p53 small molecule agonists, cell-based qHTS assay with human liver microsomes: qHTS cell viability counter screen (AID 1963579); also: nearly all actives have a fitted effect of over 45% in size
# In short: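 Cytotoxicity counter screen: p53RE-bla, 4,000 cells/well; 5 h settle, 37 C/5% CO2; cpd + HLM 0.5 mg/mL + NADPH 0.5 mg/mL (final); 16 h, 37 C; CellTiter-Glo, 30 min RT, luminescence.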
# [8] = p53 small molecule agonists, cell-based qHTS assay with rat liver microsomes: qHTS cell viability counter screen (AID 1963580); also: nearly all actives have a fitted effect of over 45% in size
# In short: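 After the beta-lactamase ratio was read, CellTiter-Glo was added to the same wells and luminescence measured at 30 min; cells had been treated 16 h at 37 C with compounds, rat liver microsomes and NADPH (0.5 mg/mL final each).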
# [9] = p53 small molecule agonists, cell-based qHTS assay: qHTS cell viability counter screen (AID 1963581); also: nearly all actives have a fitted effect of over 45% in size
# In short: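 Viability was counter-screened in parallel with the p53 agonist reporter by measuring intracellular ATP luminescence in the same HCT-116 p53RE-bla wells after 16 h compound treatment at 37 C.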
# [10] = p53 small molecule agonists, cell-based qHTS assay (AID 1963582; active = well fitted activation curve with a large enough effect in the signal ratio in the repeat runs, not every such curve was filed as active; the % refers to the signal ratio)
# In short: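 Cells carrying a p53-responsive bla reporter are treated with test compounds for 16 h at 37 C; beta-lactamase activity is then detected with LiveBLAzer B/G FRET substrate after 2 h at room temperature.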
# [11] = target: 5-hydroxytryptamine receptor 2A (Homo sapiens) (UniProt P28223); assay: 5-hydroxytryptamine receptor 2A (HTR2A) small molecule antagonists, cell-based qHTS assay (AID 1963586); also: nearly all actives have a fitted effect of over 45% in size
# Sequence of 5-hydroxytryptamine receptor 2A (Homo sapiens) (P28223 whole entry, looked up): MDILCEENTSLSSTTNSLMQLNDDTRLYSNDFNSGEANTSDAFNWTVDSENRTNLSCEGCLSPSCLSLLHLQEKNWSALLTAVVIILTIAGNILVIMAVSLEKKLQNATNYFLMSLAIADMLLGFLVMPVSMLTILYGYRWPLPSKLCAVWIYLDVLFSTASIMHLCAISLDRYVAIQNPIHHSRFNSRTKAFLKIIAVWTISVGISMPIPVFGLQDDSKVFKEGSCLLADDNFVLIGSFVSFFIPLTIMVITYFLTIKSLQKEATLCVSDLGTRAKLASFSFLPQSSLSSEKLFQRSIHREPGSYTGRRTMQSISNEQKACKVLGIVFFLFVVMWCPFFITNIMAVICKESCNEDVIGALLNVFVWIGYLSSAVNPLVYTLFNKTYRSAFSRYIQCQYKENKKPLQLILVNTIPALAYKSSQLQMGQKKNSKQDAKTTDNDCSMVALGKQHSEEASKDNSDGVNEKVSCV
# In short: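 CHO cells stably expressing human HTR2A were plated for 18 h at 37 C, then loaded with calcium dye for 1 h. Compounds were preincubated 5 min at room temperature before DOI (4 nM solution) was added. Kinetic fluorescence was read for 3 min.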
# [12] = target: 5-hydroxytryptamine receptor 2A (Homo sapiens) (UniProt P28223); assay: 5-hydroxytryptamine receptor 2A (HTR2A) small molecule agonists, cell-based qHTS assay (AID 1963587); also: nearly all actives have a fitted effect of over 30% in size
# In short: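 CHO cells stably expressing human HTR2A, plated 18 h, loaded with calcium dye 1 h at 37 C. Agonist mode: compounds added and intracellular calcium fluorescence recorded kinetically for 2 min at 1 sec intervals.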
# [13] = target: Muscarinic acetylcholine receptor M1 (Homo sapiens) (UniProt P11229); assay: Cholinergic receptor muscarinic 1 (CHRM1) small molecule antagonists, cell-based qHTS assay (AID 1963588); also: nearly all actives have a fitted effect of over 40% in size
# Sequence of Muscarinic acetylcholine receptor M1 (Homo sapiens) (P11229 whole entry, looked up): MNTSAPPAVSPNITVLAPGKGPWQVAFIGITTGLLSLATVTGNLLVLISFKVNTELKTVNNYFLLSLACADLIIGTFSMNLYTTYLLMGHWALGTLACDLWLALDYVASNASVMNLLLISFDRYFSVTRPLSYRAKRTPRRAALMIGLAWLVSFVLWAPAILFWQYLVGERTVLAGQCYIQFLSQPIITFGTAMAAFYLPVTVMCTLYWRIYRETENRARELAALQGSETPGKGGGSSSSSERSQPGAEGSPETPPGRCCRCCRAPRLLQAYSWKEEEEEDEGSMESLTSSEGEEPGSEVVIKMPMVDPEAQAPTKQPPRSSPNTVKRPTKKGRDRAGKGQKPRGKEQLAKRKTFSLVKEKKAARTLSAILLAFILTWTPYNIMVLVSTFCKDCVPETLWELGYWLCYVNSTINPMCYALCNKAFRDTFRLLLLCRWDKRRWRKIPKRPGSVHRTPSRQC
# In short: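 Compounds were tested at 15 concentrations in three independent runs. Dye-loaded CHRM1-CHO cells were exposed 5 min at room temperature before stimulation by acetylcholine added at 50nM. Intracellular calcium was read kinetically on FDSS for 3 min.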
# [14] = target: Muscarinic acetylcholine receptor M1 (Homo sapiens) (UniProt P11229); assay: Cholinergic receptor muscarinic 1 (CHRM1) small molecule agonists, cell-based qHTS assay (AID 1963589); also: nearly all actives have a fitted effect of over 35% in size
# In short: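 Cells were plated and incubated 18 h at 37 C/5% CO2, loaded with calcium dye for 1 h at 37 C, then treated with compounds in DMSO. Fluorescence was recorded kinetically at 1 sec intervals.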
# [15] = cAMP Responsive Elements (CRE) small molecule agonists, cell-based qHTS assay (AID 1963590)
# In short: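 Cells carrying a CRE-driven beta-lactamase reporter (HEK 293T) are seeded, incubated overnight (18 h), and treated with test compounds for 3 h at 37 C; reporter activity is then detected with a FRET substrate after 2 h at room temperature.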
# [16] = cAMP Responsive Elements (CRE) small molecule antagonists, cell-based qHTS assay (AID 1963591; active = well fitted inhibition curve with a large enough effect in the signal ratio in the repeat runs, not every such curve was filed as active; the % refers to the signal ratio)
# In short: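 Cells (CRE-bla HEK 293T, DMEM with 10% dialyzed FBS and 25 mM HEPES) are seeded and incubated 18 h. Compounds are added with NKH477 agonist at 0.25 uM final for 3 h, then FRET substrate for 2 h.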
# [17] = target: Beta-2 adrenergic receptor (Homo sapiens) (UniProt P07550); assay: Adrenergic beta2 receptor (ADRB2) small molecule antagonists, cell-based qHTS assay (AID 1963592); also: series mostly up to about 92 µM; nearly all actives have a fitted effect of over 50% in size
# Sequence of Beta-2 adrenergic receptor (Homo sapiens) (P07550 whole entry, looked up): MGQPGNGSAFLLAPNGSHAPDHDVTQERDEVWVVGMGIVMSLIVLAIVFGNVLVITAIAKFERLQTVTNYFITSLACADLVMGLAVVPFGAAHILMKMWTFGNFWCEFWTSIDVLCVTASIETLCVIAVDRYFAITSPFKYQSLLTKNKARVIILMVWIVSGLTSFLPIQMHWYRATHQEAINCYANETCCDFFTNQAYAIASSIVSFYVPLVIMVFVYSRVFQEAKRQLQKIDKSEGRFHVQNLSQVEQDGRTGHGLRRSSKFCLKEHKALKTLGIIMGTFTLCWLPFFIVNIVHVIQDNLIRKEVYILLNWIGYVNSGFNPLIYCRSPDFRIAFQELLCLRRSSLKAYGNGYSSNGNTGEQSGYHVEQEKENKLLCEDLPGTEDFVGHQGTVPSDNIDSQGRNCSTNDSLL
# In short: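 Assay format: CHO-ADRB2 cells, 18-20hr seeding at 37C/5% CO2, then compound plus 1nM isoproterenol agonist mix for 0.5hr RT. Homogeneous time-resolved fluorescence cAMP detection after 1hr, expressed as 665/615 nm ratio.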
# [18] = target: D(2) dopamine receptor (Homo sapiens) (UniProt P14416); assay: Dopamine D2 receptor (DRD2) small molecule agonists, cell-based qHTS assay (AID 1963594); also: nearly all actives have a fitted effect of over 35% in size
# Sequence of D(2) dopamine receptor (Homo sapiens) (P14416 whole entry, looked up): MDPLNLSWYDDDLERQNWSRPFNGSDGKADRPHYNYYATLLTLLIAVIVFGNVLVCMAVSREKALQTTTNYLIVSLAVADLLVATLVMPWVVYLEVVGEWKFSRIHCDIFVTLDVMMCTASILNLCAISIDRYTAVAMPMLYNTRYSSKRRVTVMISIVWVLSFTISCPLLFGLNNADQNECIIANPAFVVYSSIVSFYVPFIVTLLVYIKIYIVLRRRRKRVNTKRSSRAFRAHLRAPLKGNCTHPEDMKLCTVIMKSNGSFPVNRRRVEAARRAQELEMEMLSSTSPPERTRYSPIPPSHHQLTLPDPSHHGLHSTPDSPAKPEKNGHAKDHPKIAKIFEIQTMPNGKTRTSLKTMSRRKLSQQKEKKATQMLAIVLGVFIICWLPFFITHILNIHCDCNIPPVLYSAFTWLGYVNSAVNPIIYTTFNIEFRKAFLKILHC
# In short: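 HEK293 cells stably expressing human DRD2, pre-treated with PDE inhibitor Ro20-1724 (0.1 mM final) and compound 10 min at room temperature, then stimulated with NKH477 (200nM […]) for 30 min. cAMP read by HTRF (665/620 nm).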
# [19] = target: D(2) dopamine receptor (Homo sapiens) (UniProt P14416); assay: Dopamine D2 receptor (DRD2) small molecule antagonists, cell-based qHTS assay (AID 1963595; active = well fitted inhibition curve with a large enough effect in the signal ratio in the repeat runs, with a control signal flat; the % refers to the signal ratio)
# In short: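 In this cell-based antagonist screen, compounds act for 10 min at room temperature before a 30 min challenge with 12 nM quinpirole and 200 nM NKH477. cAMP is quantified by HTRF competition in DRD2-HEK293 cells containing 0.1 mM Ro20-1724.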
# [20] = p53 small molecule agonists, cell-based qHTS assay with human liver microsomes (AID 1963577)
# In short: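 Fluorescence of the beta-lactamase reporter in p53RE-bla cells, detected with LiveBLAzer substrate (2 h, room temperature, dark), served as the read-out after 16 h compound exposure at 37 C with human liver microsomes and NADPH, each 0.5 mg/mL final.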
SMILES,Potency [1],Potency [2],Potency [3],outcome [4],outcome [5],Potency [6],Potency [7],Potency [8],Potency [9],Potency [10],Potency [11],Potency [12],Potency [13],Potency [14],Potency [15],Potency [16],Potency [17],Potency [18],Potency [19],Potency [20]
C/C=C(\C)C(=O)OCCc1ccccc1,inactive,inactive,inactive,inactive,inactive,inactive,inactive,inactive,inactive,inactive,inactive,inactive,inactive,inactive,inactive,inactive,inactive,inactive,inactive,–
C=CC(=O)OCCCCCCCCCC,inactive,inactive,inactive,inactive,inactive,–,inactive,–,inactive,inactive,inactive,inactive,inactive,inactive,inactive,inactive,inactive,inactive,inactive,inactive
C/C(=N\[Si](C)(C)C)O[Si](C)(C)C,inactive,inactive,inactive,inactive,inactive,inactive,inactive,inactive,inactive,inactive,inactive,inactive,inactive,inactive,inactive,inactive,inactive,inactive,inactive,–
c1cc[nH]c1,inactive,inactive,inactive,inactive,inactive,–,inactive,inactive,–,inactive,inactive,inactive,–,inactive,inactive,inactive,–,inactive,inactive,inactive
C=C(C)C(=O)OCCCCCCCCCCOC(=O)C(=C)C,inactive,inactive,inactive,inactive,inactive,inactive,inactive,inactive,inactive,inactive,inactive,inactive,inactive,inactive,inactive,inactive,inactive,inactive,inactive,–
CCOC(=O)CCc1ccccc1,inactive,inactive,inactive,inactive,inactive,–,–,inactive,inactive,inactive,inactive,–,inactive,inactive,inactive,inactive,inactive,inactive,inactive,inactive
C=CCCCCCCCCC(=O)OCC,inactive,inactive,inactive,inactive,inactive,–,inactive,–,inactive,inactive,inactive,–,inactive,inactive,inactive,inactive,inactive,inactive,inactive,inactive
COc1cc2nc(N3CCN(C(=O)C4CCCO4)CC3)nc(N)c2cc1OC (configuration not stated),inactive,inactive,inactive,inactive,inactive,–,inactive,inactive,–,–,–,–,–,–,inactive,inactive,–,inactive,inactive,inactive
CCN(CC)C(=O)N(CC)CC,inactive,inactive,inactive,inactive,inactive,inactive,inactive,inactive,inactive,inactive,inactive,inactive,inactive,inactive,inactive,inactive,inactive,inactive,inactive,–
CO[Si](CCCS)(OC)OC,inactive,inactive,inactive,inactive,inactive,–,–,inactive,inactive,inactive,–,inactive,inactive,inactive,inactive,inactive,inactive,inactive,inactive,inactive
O=C1[C@H]2CCCC[C@H]2C(=O)N1CCCCN1CCN(c2nsc3ccccc23)CC1,inactive,inactive,inactive,inactive,inactive,–,inactive,inactive,–,inactive,–,inactive,–,inactive,–,–,inactive,inactive,–,inactive
CCCOC(=O)c1ccc(C(=O)OCCC)nc1,inactive,inactive,inactive,inactive,inactive,–,inactive,inactive,inactive,–,inactive,inactive,inactive,inactive,–,–,inactive,inactive,inactive,inactive
CCCCCCCCCCCCOC(=O)c1ccc(O)cc1,43.6 µM (active),inactive,inactive,inactive,inactive,–,inactive,inactive,–,inactive,inactive,inactive,–,inactive,inactive,inactive,–,–,inactive,inactive
[Cl][Pt-2]([Cl])([Cl])[Cl],inactive,inactive,inactive,inactive,inactive,–,inactive,inactive,inactive,–,inactive,inactive,inactive,inactive,–,inactive,inactive,–,–,inactive
